Here are results for 53 compounds from ChEMBL document CHEMBL4513216, “Probing the Open Global Health Chemical Diversity Library for Multistage-Active Starting Points for Next-Generation Antimalarials” (ACS Infect Dis, 2020).

In all, about 69,000 compounds went through this assay and about 8,600 (12%) showed an effect of 50% or more. The full list was thinned out, with strong results kept by preference.

This experiment has as its system Plasmodium berghei. In words: Screen against P. berghei liver stage (PbLuc), transformed with Luciferase, at 10uM. The experiment is classed as functional, HepG2. To be noted: tested at 10 uM.
In the case of `Cc1cc2c(=O)n3c(nc2s1)CCN(C(=O)c1scnc1C)CC3`, the INHIBITION came out at 40.9%. To `CC(=O)N1CCC2(CCN(C(=O)c3ccc(F)c(C(F)(F)F)c3)CC2)C1` belongs 6.6%. As for `c1cc(-c2nccn2CCc2nc3c(s2)CCC3)ccn1`, the INHIBITION is recorded as 11.6%. To `c1csc(CN2CCCN(c3ncnc4[nH]ccc34)CC2)c1` belongs 38.4%; to `CN1CCCc2cc(-c3cncn3CC(=O)NC(C)(C)C)ccc21`, 18.3%; to `NC(=O)C1CN(C(=O)Nc2ccccc2OCC(F)(F)F)CCO1` (stereo not drawn), 31.2%. With `O=C(N1CCOCC1)[C@@]12CCO[C@@H]1CCN(C1CCCC1)C2`, the INHIBITION is given as 8.67%. To `O=C(C[C@@H]1COC[C@H]2CN(C3CCCC3)C[C@@H]12)N1CCCCO1` belongs 57.1%; to `COc1cc(NC(=O)NCC2CCCO2)cc(OC)c1OC` (stereo not drawn), 29.8%; to `COc1ncccc1C(=O)N1C[C@@H]2COC[C@]2(CN(C)C)C1`, -35.2%. To `O=C(C1CCCN(c2nc3ccccc3cc2CO)C1)N1CCCC1` (stereo not drawn) belongs 61.9%; to `CCCOc1cc(C)ccc1NC(=O)NCCNC(C)=O`, 1.06%; to `CCc1nc(CN2CCCCC2C(N)=O)cs1` (stereo not drawn), -2.43%.

Turning to `O=C(c1ccc2[nH]nnc2c1)N1CC[C@H](O)[C@]2(CCCO2)C1`, the INHIBITION was 1.62%. To `c1cncc(-c2nnc([C@H]3CCN(CC4CC4)C3)o2)c1` belongs 67.8%.

With `CC(COc1ccc(F)cc1F)NC(=O)NCCN1CCOCC1` (stereo not drawn), the INHIBITION is on record as -32.4%. With `COCCN1C[C@@H]2[C@@H](OC)CCN(Cc3ccco3)[C@@H]2C1` the figure was 22.2%; with `CCc1nnsc1C(=O)NCc1nnc2n1CCC2`, 60%. With `CC(C(=O)NCCc1cccs1)N1CCC(n2ccnc2)CC1` (stereo not drawn) the figure was 42.1%; with `CCC1CCCCCN1C(=O)c1nnc2ccccc2c1N` (stereo not drawn), 40.3%; with `CCc1cc(CNC(=O)C2CCCN(C(=O)NCC(C)C)C2)[nH]n1` (stereo not drawn), 22.5%. With `N#Cc1ccc(N2CCCN(CCCn3cncn3)CC2)cc1` the figure was 9.87%. Take `O=C(O)c1cc(S(=O)(=O)Nc2cccc3c2OCCO3)c(Cl)cc1F`: the INHIBITION is 81.7%. With `CCN(C1CCN(c2cccc(F)c2C(C)=O)CC1)S(C)(=O)=O` the figure was 20.4%; with `Cn1ccc(C(=O)N2C[C@@H]3OCCN(c4ncccn4)[C@@H]3C2)n1`, 18.4%; with `Cn1cc(-c2nnn3c2COC(CNCc2ccncc2)C3)cn1` (stereo not drawn), 39.3%. With `CC(C)c1nsc(N2CCOC3(CCCC3)C2)n1` the figure was -10.3%; with `COc1ccc(Oc2cncc(C3CCCN3C(C)=O)n2)cc1` (stereo not drawn), -3.98%.

As to `CCN(CC)C(=O)N1CCN(C(=O)C2CCCc3[nH]ncc32)CC1` (stereo not drawn), the INHIBITION was 67.5%.

With `O=C(COc1cccc(Cl)c1)N1CCOCC1c1ncon1` (stereo not drawn), the INHIBITION is listed as 7.12%. With `CCOc1ncccc1CNC(=O)N1CCC(n2cncn2)CC1` the figure was 11.4%; with `Cn1nnc2c1CCN(Cc1ccccc1)C2COCC1CC1` (stereo not drawn), 33.5%. To `Cc1cccc2c1N(C)C(=O)C21CC(=O)Nc2c1cnn2C(C)(C)C` (stereo not drawn) belongs -23.9%; to `Cc1ccc(S(=O)(=O)NCCOc2ccc3nnc(C)n3n2)s1`, 57.4%. To `CC(C)CN(C)S(=O)(=O)c1ccc(Cl)cc1C#N` belongs -10.4%; to `O=C(NCc1ccco1)[C@H]1C[C@@H]2CCN(c3ncccn3)C[C@H]2O1`, 9.51%; to `COCc1nc(C(=O)N2CCCC2c2cc(C)on2)cs1` (stereo not drawn), 0.914%.

For the compound `Cc1nc(N(C)C2CCCCC2)ncc1C(C)NC(=O)c1cscn1` (stereo not drawn), the INHIBITION came to 59.2%. To `Cc1ccc(CN2CCc3c(COC(C)C)nn(C)c3C2)s1` belongs 22.2%; to `c1cncc(CC2CN(c3cccnc3)CCO2)c1` (stereo not drawn), -43%; to `O=C1CC(c2ccncc2)C2(CCN(CC3CC3)CC2)N1` (stereo not drawn), -4.32%. To `CCOC(=O)Cc1csc(NC(=O)c2cc3n(n2)CCCO3)n1` belongs -42.6%; to `CC(C)c1cc(C(=O)N(C)Cc2cccc3ncccc23)n(C)n1`, 67.2%. To `COCC(NC(=O)c1ccoc1C)c1cccc(C(F)(F)F)c1` (stereo not drawn) belongs 17.8%; to `COCCN1CCC2(CC1)CC(NC(=O)COC)c1ccccc1O2` (stereo not drawn), -13.4%; to `Cc1cc(C(=O)NCC(C)N2CCc3ccccc32)on1` (stereo not drawn), -25.9%. On to `CCCn1nccc1-c1cc(C2CCN(S(C)(=O)=O)CC2)nc(C)n1`, for which the INHIBITION was -39.4%. To `Cc1cccc(CC(=O)NS(=O)(=O)c2ccc(F)c(F)c2)c1` belongs 23.5%; to `N#Cc1ccc(OC2CCN(C(=O)COCC3CCCO3)CC2)cc1` (stereo not drawn), -13.9%. With `O=c1[nH]c2c(c(=O)n1C1CCCCC1)CCC2NCCc1ccccc1` (stereo not drawn) the figure was 37.9%; with `CC(C)(C)n1nnnc1CN(Cc1ccccc1)Cc1ccccc1Cl`, 91.6%. To `CN(Cc1ccccn1)C(=O)[C@H]1CO[C@H]2CCN(CC3CC3)C[C@H]2C1` belongs 11.3%; to `CCN(CC)CC(=O)N1CCCCC1c1nc(C)cs1` (stereo not drawn), -67.3%.
